Among all 65,000 compounds or so, about 2,100 (3.2%) showed an effect of 50% or more. The median lay at about -52%. This excerpt belongs to a sample that is enriched for strong results.
These compounds were tested on Plasmodium falciparum (assay: Screen against P. falciparum Asexual Blood Stage (ABS), at 5uM). Conditions: tested at 5 uM.
Type: functional, Dd2

Structure (SMILES) | INHIBITION
CC(=O)Nc1nc(C(=O)N2CCCC(n3cncn3)C2)cs1 (configuration not stated) | -101%
O=C(Nc1ccccc1)c1n[nH]c(-n2cnnc2)n1 | -64.6%
O=C(c1ccccc1)N1CCCn2c(CN3CCCCC3)nnc2C1 | -94.3%
Cc1ccnc(N2CCC(NCCOc3ccccc3)CC2)n1 | 13.8%
CC(C)(CNC(=O)COc1cccc(F)c1)C(N)=O | 60.6%
CN(C)CC1(O)CCN(S(=O)(=O)c2ccc(Cl)cc2)C1 (configuration not stated) | 42.9%
O=C(CCn1cccn1)N1CC[C@@H](c2ccc3ccccc3c2)[C@H](O)C1 | 15.7%
c1cc(CN2C[C@@H]3OCCN(CC4CC4)[C@@H]3C2)n[nH]1 | 7.58%
COc1ccccc1S(=O)(=O)N1CCC2(CC1)[C@H](O)C[C@@H]2O | -62.3%
CCc1cnc2c(c1Nc1ccc(C)c(F)c1)c(=O)n(C)c(=O)n2C | 41.1%
O=C1NCc2ccccc2CC12CCCN(Cc1ccsc1)C2 (configuration not stated) | 64.3%
COc1cccc(-c2n[nH]cc2CNCC2CCS(=O)(=O)C2)c1 (configuration not stated) | -48.5%
CCn1ncc2c(C(F)(F)F)cc(-c3ccn(C)n3)nc21 | -88%
Cc1cc(CN2CCCCC2Cn2cncn2)no1 (configuration not stated) | 57.3%
Fc1cccc(C(NCc2ncc[nH]2)c2ccccc2)c1 (configuration not stated) | 69.1%
CC(C)(C)c1nc(CN(CCC2CCCCC2)CC(N)=O)no1 | -85.5%
COCCNc1ccc(CC2CCCNC2)cn1 (configuration not stated) | -56.2%
COCC1CC2(CCN(C(C)=O)CC2)CN1Cc1csc(C)n1 (configuration not stated) | -7.46%
Cc1cc(F)ccc1-c1ccccc1CC1CNCCNC1=O (configuration not stated) | 49.3%
CC(Cn1cncn1)NC(=O)N1CC2(CCCC2)c2ccccc21 (configuration not stated) | -89%
CC(C)[C@@H](N)C(=O)NCc1cccnc1N1CCc2ccccc2C1 | 29%
O=C(COC[C@]12COC[C@H]1CN(C1CCC1)C2)N1CCCC1 | -115%

Structure (SMILES) | INHIBITION
CSc1ccc(C(CNC(C)=O)N2CCc3sccc3C2)cc1 (configuration not stated) | -77.1%
CCOc1nnc(CN(CC)CC(=O)Nc2c(F)cccc2F)s1 | -13.5%
COc1ccc2c(c1)sc(=NC(=O)CSCC(=O)Nc1nccs1)n2C | -52.2%
COCCN(C)C[C@H]1C[C@H](CO)CN(C(=O)c2ccc(=O)n(C)c2)C1 | -100%
O=C(C1CC1)N1CCC2(CC1)COCCN2Cc1ccc(F)cc1 | -40.7%
O=C(c1ccncc1F)N1Cc2nc(COCC3CC3)oc2C1 | -37.7%
CCOc1ccc(CNC(=O)N(C)CC(C)(C)O)cc1C | -65.1%
Cc1nn(C)c(N2CCOCC2)c1CNCc1cscn1 | 56.6%
CC(C)(C)n1ncc(NCC(O)c2ccccc2)c(Cl)c1=O (configuration not stated) | -162%
CCCn1ncc(-c2ccnc(NC3CC(C)(C)NC(C)(C)C3)n2)c1C | 67.2%
CC(C)N1CC[C@H]2[C@H](C[C@@H](Cn3cccn3)N2c2nccs2)C1 | 66.3%
CC(C)(C)C(=O)N1CCC2(CNS(=O)(=O)c3cnccc3O2)C1 (configuration not stated) | -18.2%
Fc1ccccc1CNc1ccnc(C2CCNCC2)c1 | 66.5%
c1cncc(OCc2n[nH]c3c2CN(Cc2cccs2)C3)c1 | -109%
Cc1n[nH]cc1CNCC1(c2ccc3c(c2)OCO3)CCOCC1 | -37.3%
Cc1cccc(CN2CCCC3(CCC(=O)N3CCN(C)C)CC2)n1 (configuration not stated) | 45.5%
CCN1CCN(C2CCN(Cc3nnc(C(C)(C)C)o3)CC2)C1=O | -29.7%
COc1c(CNC2CCN(c3ccccn3)CC2)c(C(C)C)nn1C | 1.28%
O=C(NCC1CCS(=O)(=O)C1)N1CCN(c2cnccn2)CC1 (configuration not stated) | -123%
CCCn1ncc(CN2C[C@@H]3CCCN3C[C@H]2CCSC)c1C | -62.1%
CC1CCc2nn(CCNC(=O)Cc3ccc(F)cc3)c(=O)cc2C1 (configuration not stated) | -65.3%
CC(=O)N1CC2C[C@]2(NC(=O)c2ccco2)C1 (some centres not stated) | 50.3%

Structure (SMILES) | INHIBITION
CCN(CC)CC1CN(Cc2cccc(C#N)c2)Cc2nccn2C1 (configuration not stated) | -6.06%
CC(C)c1nnc2ccc(N3CCC(C(=O)Nc4nccs4)CC3)nn12 | 66.9%
COc1ncccc1CNC(=O)c1c(C)oc(C)c1C | 32.4%
CN(Cc1ccco1)C[C@H]1OC[C@@H]2CCN(Cc3nccs3)C[C@@H]21 | 11.4%
COCCOCC1(CNCc2ccc(F)cc2)C[C@@H](O)[C@@H](O)C1 (some centres not stated) | 63.6%
CCc1cnc(N)nc1NCCN1CCCCC1 | 51.1%
Cc1cc2n(n1)CC(CNC1CCN(Cc3ccccn3)CC1)CN2 (configuration not stated) | -50.7%
O=C(c1ccc2[nH]ccc2c1)N1CCn2cc(CN3CCCC3)nc2C1 | -38.2%
CC1=N[C@@]2(CC[C@@H]3CN(Cc4ccc(C)cc4)C[C@@H]32)C(=O)N1CC1CC1 | 30.2%
CN(Cc1ccc(F)cc1)C(=O)c1ccoc1CN1CCNC(=O)C1 | -169%
COc1ccc(CN2C[C@H]3CN(c4ccsc4)C(=O)[C@H]3C2)cc1 | -68.6%
c1nc(N2CCCC2)cnc1C1CCNCC1 | -135%
O=C(O)CNc1cc(-c2nccnc2N2CCCC2)c2cc[nH]c2n1 | -6.02%
Cc1ccc(CN(Cc2ncc[nH]2)C2CC(C)(C)NC(C)(C)C2)o1 | -15.9%
O=C(c1cccn1-c1ccc2c(c1)OCCO2)N1CCCC1 | 9.62%
CSc1nccc(N2CCC3(CCCN(Cc4cccc(C)c4)C3)C2)n1 (configuration not stated) | 27.2%
CCCc1nc(C)c(C(=O)NCCn2nc3ccccn3c2=O)s1 | -201%
COCCN1CCCCC12CC(=O)N(c1cccc(C#N)c1)C2 (configuration not stated) | -132%
N[C@H]1CN(S(=O)(=O)c2cccnc2)C[C@@H]1C1CC1 | -59.9%
CN(Cc1cccnc1)C1CC2(CCN(Cc3ccccn3)CC2)C1 | 10.3%
CC(C)[C@H]1CN(C2Cc3ccccc3C2)C[C@@H]1NS(=O)(=O)N(C)C | 61.6%
CC(=O)N1[C@H](Cn2cncn2)C[C@@H]2CN(Cc3ccncc3)CC[C@@H]21 | -149%

Structure (SMILES) | INHIBITION
CCOC(=O)C1CCN(C(=O)CN2CCCC2c2ccccc2C)CC1 (configuration not stated) | 28.2%
CCn1c(CN(C)Cc2cnc(C)s2)nc2c(F)cccc21 | -30.4%
COc1cccc(CNCC2CCN(CC(C)O)CC2)c1OC (configuration not stated) | -2.28%
CN(C)C1CCN(c2cc(-c3ccccc3)nc3ccnn23)C1 (configuration not stated) | 51.3%
O=C(CCN1CCCO1)N1CC[C@@H](c2ccc3ccccc3c2)[C@H](O)C1 | 15.7%
CSCC(CCO)NC(=O)c1cccc(F)c1Cl (configuration not stated) | 9.25%
CC(CNC(=O)C1(c2ccc(F)cc2)CC1)CN1CCCC1=O (configuration not stated) | 11.4%
CCOc1ccc(Cl)cc1C1CCCCN1 (configuration not stated) | 68.8%
COCCN1CCN(CC2CCCCO2)CC1 (configuration not stated) | -67.3%
Cc1ccc(Br)cc1NC(=O)NC1CCC2(C1)OCCO2 (configuration not stated) | -96.9%
O=C(c1cccs1)N1C[C@H]2CCC[C@@]2(COCC2CCOCC2)C1 | -18.1%
CC1CCN(CC2(O)CCCN(Cc3cccc(F)c3F)C2=O)CC1 (configuration not stated) | -71.6%
COc1ccc(CNCCC(=O)N2CCc3sccc3C2)cc1O | 36.4%
Cc1ccsc1C(=O)NCc1ccnc(C2CCCOC2)n1 (configuration not stated) | -57.8%
CCN(CC)c1ccc(NS(=O)(=O)c2cncc(F)c2)cn1 | -19.4%
COCC(=O)Nc1ccnc(OCCN(C)C)c1 | -59.7%
CN(C)C(=O)CN1CCCC1c1cccc(Cc2ccccc2F)n1 (configuration not stated) | 68.8%
Cc1cccc(CN(Cc2ccccn2)Cc2ncc(C(C)(C)C)o2)c1 | 60.4%
CCN(CC)c1ccc(C2c3c(n[nH]c3C)N=C3COC(=O)C32)cc1 (configuration not stated) | -48.4%
CCN1CCN(C2CCN(Cc3ncc(C(C)(C)C)o3)CC2)C1=O | 53.1%
O=C(c1ccncc1)N1CCOC2(CCCN(c3nncs3)C2)C1 (configuration not stated) | -74.2%

— ChEMBL document CHEMBL4513216, “Probing the Open Global Health Chemical Diversity Library for Multistage-Active Starting Points for Next-Generation Antimalarials” (ACS Infect Dis, 2020)
